Results on eight molecules are retold here after PubChem BioAssay AID1003 (National Center for Advancing Translational Sciences (NCATS), 2008).

Activity calls are given as the source filed them.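 The calls were made as follows: active = compounds that block the bacterial enzyme AmpC beta-lactamase with detergent present and have a measured Ki; inactive = the rest.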

Beta-lactamase (Escherichia coli (strain K12)), sequence (P00811 whole entry, looked up): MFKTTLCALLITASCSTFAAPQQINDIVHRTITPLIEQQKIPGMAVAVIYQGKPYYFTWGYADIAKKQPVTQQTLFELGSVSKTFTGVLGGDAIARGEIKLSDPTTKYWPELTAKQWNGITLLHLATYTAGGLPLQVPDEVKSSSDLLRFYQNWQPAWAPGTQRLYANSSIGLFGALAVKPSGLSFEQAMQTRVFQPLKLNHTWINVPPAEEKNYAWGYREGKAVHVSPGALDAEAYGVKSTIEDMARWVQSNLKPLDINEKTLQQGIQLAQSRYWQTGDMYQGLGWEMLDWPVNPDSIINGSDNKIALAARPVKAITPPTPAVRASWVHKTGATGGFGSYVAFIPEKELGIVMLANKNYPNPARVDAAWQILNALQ

This assay has as its target Beta-lactamase (Escherichia coli (strain K12)) (UniProt P00811). Nature of the assay: Confirmation Cuvette-Based Assay for Inhibitors of AmpC Beta-Lactamase (assay with detergent). To be noted: purified AmpC, nitrocefin hydrolysis absorbance, 0.01% Triton. Here is the method: NIH Molecular Libraries Screening Centers Network [MLSCN] NIH Chemical Genomics Center [NCGC] MLSCN Grant: MH079825-01 Assay Provider: Shoichet, Brian K. This aggregation profiling approach exploits the sensitivity of aggregate formation to detergent. Inhibition of b-lactamase is measured in the presence and absence of 0.01% Triton X-100 (Feng 2007). This particular assay is a confirmation of previous qHTS (Inglese, 2006), Pubchem AID 584, assay with presence of 0.01% Triton X-100. For a related assay without detergent, see AID 585. Compounds that inhibit only in the absence of detergent are considered likely promiscuous aggregators. This confirmation assay is a cuvette-based screen of an oxadiazole carbamate series which is an expansion around docking hit Pubchem SID 4244870.
Reactions were performed in methylacrylate cuvettes in 1 mL of reaction volume. The beta-lactamase assay contained 1 nM AmpC beta-lactamase, 200 uM Nitrocefin and varying amounts of Triton X-100 (either 0.00002% or 0.1%). Compound and enzyme were incubated for 5 minutes before the reaction was initiated by addition of substrate. Nitrocefin hydrolysis was monitored as an increase in absorption at 482 nm on an Agilent 8453 UV-visible spectrophotometer at room temperature.
The Ki is a dissociation constant, usually derived from enzyme kinetics or from competition with a known ligand. Consider `O=C(O)c1ccc2c(c1)C(=O)N([C@H](Cc1cccc3ccccc13)C(=O)O)C2=O`, for which the Ki is 5 µM (active). Turning to `O=C(O)c1ccc2c(c1)C(=O)N([C@H](Cc1c3ccccc3cc3ccccc13)C(=O)O)C2=O`, the Ki was 12 µM (active). As for `O=C(O)c1ccc2c(c1)C(=O)N([C@H](Cc1c[nH]c3ccccc13)C(=O)O)C2=O`, the figure is 17 µM (active); as for `Cc1ccc(C[C@H](C(=O)O)N2C(=O)c3ccc(C(=O)O)cc3C2=O)c(C)c1`, 17 µM (active). The result for `O=C(O)c1ccc2c(c1)C(=O)N([C@H](Cc1ccc(-c3ccccc3)cc1)C(=O)O)C2=O` reads 15 µM (active); that for `CC(C)(C)c1ccc(C[C@H](C(=O)O)N2C(=O)c3ccc(C(=O)O)cc3C2=O)cc1`, 11 µM (active).

In the case of `O=C(O)c1ccc2c(c1)C(=O)N([C@H](Cc1ccc3ccccc3c1)C(=O)O)C2=O`, the Ki is 14 µM (active). The result for `Cn1cc(C[C@H](C(=O)O)N2C(=O)c3ccc(C(=O)O)cc3C2=O)c2ccccc21` reads 17 µM (active).
